Laboratory results as given in ChEMBL document CHEMBL3433997, “St. Jude Leishmania screening dataset” (2016).

Columns and labels:
Format in all cases: functional
[1] = target: Solute carrier family 2, facilitated glucose transporter member 1 (Homo sapiens) (UniProt P11166); assay: ST_JUDE_LEISH: Cytotoxicity at 2uM final concentration against transgenic Leishmania Mexicana promastigotes LmGLUT1 that are glucose transport deficient and complemented with the human glucose transporter GLUT1. Activity is measured by DNA content using SYBR green in vitro
[2] = target: Hexose transporter 1 (Plasmodium falciparum) (UniProt O97467); assay: ST_JUDE_LEISH: Cytotoxicity at 2uM final concentration against transgenic Leishmania Mexicana promastigotes LmPfHT that are glucose transport deficient and complemented with the Plasmodium falciparum hexose transporter. Activity is measured by DNA content using SYBR green in vitro
[3] = target: Glucose transporter (Leishmania mexicana) (UniProt O61059); assay: ST_JUDE_LEISH: Cytotoxicity at 2uM final concentration against transgenic Leishmania Mexicana promastigotes LmGT2 that are glucose transport deficient and complemented with the L. Mexicana glucose transporter 2. Activity is measured by DNA content using SYBR green in vitro

Chain of Solute carrier family 2, facilitated glucose transporter member 1 (Homo sapiens) (P11166 whole entry): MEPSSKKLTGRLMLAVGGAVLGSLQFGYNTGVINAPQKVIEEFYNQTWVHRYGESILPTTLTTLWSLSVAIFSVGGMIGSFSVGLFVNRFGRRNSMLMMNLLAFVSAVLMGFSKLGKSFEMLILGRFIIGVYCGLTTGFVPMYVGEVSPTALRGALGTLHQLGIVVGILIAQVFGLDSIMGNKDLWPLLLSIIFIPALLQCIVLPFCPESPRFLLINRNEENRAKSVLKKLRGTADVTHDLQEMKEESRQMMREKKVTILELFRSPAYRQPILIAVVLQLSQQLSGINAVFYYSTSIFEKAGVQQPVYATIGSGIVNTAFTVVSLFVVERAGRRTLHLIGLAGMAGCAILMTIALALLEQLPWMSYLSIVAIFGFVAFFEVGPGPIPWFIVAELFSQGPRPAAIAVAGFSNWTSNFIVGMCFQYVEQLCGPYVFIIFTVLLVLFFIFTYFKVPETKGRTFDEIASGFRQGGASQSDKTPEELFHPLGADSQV

Structure (SMILES)	inhibition [1]	inhibition [2]	inhibition [3]
CC1(C)NC(N)=NC(=N)N1OCCCOc1ccccc1Cl	8.95%	10%	12%
O=C(Nc1ccc2c(c1)CCN(C1CCC1)CC2)c1ccc(-c2cn3ccccc3n2)cc1	3.01%	1.01%	3.48%
O=C(c1cc(C(=O)Nc2ccccc2F)c(=O)n(-c2ccccc2F)c1)c1cc(Cl)ccc1O	1.31%	-0.63%	-2.18%
Nc1nc(N)c2c(Cl)c(N(Cc3ccccc3)Cc3ccccc3)ccc2n1	23.6%	23.5%	7.75%
CCCCCN1CCC(NS(=O)(=O)c2cccc(C(=O)Nc3cccc(C(F)(F)F)c3)c2)C1 (stereo not drawn)	1.68%	1.1%	4.07%
Cc1ccc(CN2CCCN(Cc3cccc(C(=O)Nc4ccc(C(C)(C)C)cc4)c3)CC2)s1	7.92%	2.76%	0.76%
CN(Cc1ccccc1)C1CCN(c2cc(NC(=O)c3cccc(F)c3)ccn2)CC1	6.87%	8.73%	6.54%
CS(=O)(=O)NCCCNCc1cccc(-c2ccc(-c3nc4ccccc4[nH]3)s2)c1	12.1%	11.8%	11%
COc1ccc(-c2cccc(NC(=O)c3ccc(Cl)cc3)c2)cc1CN1CCNCC1	2.69%	0.49%	-0.7%
CC1(C)NC(N)=NC(=N)N1OCC1CCCCC1	-0.1%	1.24%	0.75%
CCCc1cc(NC2CCN(C)CC2)nc(Nc2ccc(C)cc2)n1	5.35%	3.28%	2.46%
c1cc(-c2ccc(CNCCCn3ccnc3)cc2)cc(-c2nc3ccccc3[nH]2)c1	2.87%	2.53%	0.93%
CCC1CN(S(=O)(=O)c2ccc3c(c2)NC(=O)CC(=O)N3)c2cc(Cl)ccc2O1 (stereo not drawn)	2.65%	2.92%	3.29%
O=C(Nc1ccc(-c2ccccc2)cc1)Nc1cccc(Cn2ncc(N3CCCNCC3)c(Cl)c2=O)c1	1.74%	0.84%	0.04%
CC(=O)C=C1CC(=O)N(C[C@@H](O)[C@H]2O[C@@H]3OC(C)(C)O[C@@H]3[C@H]2O)c2ccccc2N1	2.82%	3.82%	2.35%
Cc1nc2nc(N)nc(N)c2c(C)c1Cc1ccc(C(F)(F)F)cc1	32.9%	38.8%	28.9%
CN1CCCc2ccc(NC(=O)c3ccc(-c4cc(C(F)(F)F)nn4C)s3)cc2C1	2.28%	1.85%	-2.38%
COc1cc(C)nc2ccc(NC(=O)COCC(=O)Nc3ccc4nc(C)cc(OC)c4c3)cc12	4.3%	3.83%	3.64%
COc1cccc(Nc2nnc(SCC(=O)NNC(=O)c3ccccn3)s2)c1	0.56%	2.27%	-1.42%
O=C(NC1CCN(c2ccnc(Nc3ccc(F)cc3)n2)C1)c1cc2ccccc2s1 (stereo not drawn)	0.69%	1.57%	1.27%
COc1ccccc1-n1ccnc1SCC(=O)Nc1cc(C(F)(F)F)ccc1Cl	-3.59%	-0.64%	-1.83%
CCc1cn2c3c(cc(C(=O)N[C@@H](Cc4cccc(F)c4)[C@H](O)CNC4CCCCC4)cc13)N(C)S(=O)(=O)CC2	-0.36%	-1.06%	-0.81%
O=C(Nc1ccc([N+](=O)[O-])cc1Cl)c1cc2ccccc2cc1O	0.6%	1.59%	1.3%
COCCNc1nc(N2CCC(CNC(=O)c3ccc(-c4ccc(C(=O)N(C)C)cc4C)cc3)CC2)nc2cc(OC)c(OC)cc12	-0.42%	1.09%	1.17%

Structure (SMILES)	inhibition [1]	inhibition [2]	inhibition [3]
Cc1n[nH]c2cc(F)c(-c3cc(OC[C@@H](N)Cc4ccccc4)cnc3-c3ccoc3)cc12	10.8%	16.1%	6.42%
COC(=O)c1cccc(CNCc2ccc(-c3cccc(-c4nc5cccc(C)c5[nH]4)c3)cc2)c1	-0.37%	-1.65%	-2.21%
CN1CCN(Cc2ccc(-c3ccc4c(Nc5cc(O)c(Cl)cc5F)ccnc4c3)o2)CC1	7.47%	4.6%	4.5%
Cc1ccccc1C1CCN(C2CCC(NC(=O)c3cncc(-c4ccccc4)c3)CC2)CC1 (stereo not drawn)	6.15%	6.33%	3.53%
CN1CC[C@@H](Oc2cc(NC(=O)Nc3ccc(Cl)c(C(F)(F)F)c3)ccc2Cl)C1	0.88%	0.12%	0.51%
Cc1[nH]c(C)c(-c2ccc(OCCCCSc3ccncc3)cc2)c(=O)c1Br	8.71%	6.45%	8.94%
CCN(CC)CCN(Cc1ccc(-c2ccc(C(F)(F)F)cc2)cc1)C(=O)Cn1c(CCc2cccc(F)c2F)c(C)c(=O)c2ccccc21	1.84%	1.5%	3.04%
c1ccc(CN2CCN(CCCCNc3c4ccccc4nc4ccccc34)CC2)cc1	31.7%	37.9%	19.4%
Cc1cc(C(=O)CN2C(=O)NC3(CCCc4ccccc43)C2=O)c(C)n1Cc1ccco1 (stereo not drawn)	1.28%	0.08%	-1.89%
CCc1ccc(CNCC(CCNc2cc(=O)c3ccccc3[nH]2)NCc2cc(Br)cc(Br)c2)o1 (stereo not drawn)	-1.12%	1.71%	-0.33%
CCc1cn2c3c(cc(C(=O)N[C@@H](Cc4ccccc4)[C@H](O)CNC4CCOCC4)cc13)N(C(C)C)S(=O)(=O)CC2	-1.49%	3.8%	0.93%
Cc1cc(O)c(-c2cccc(Oc3ccc(Cl)cc3)c2)c(C)n1	-1.02%	1.39%	-3.29%
CCOc1ccc(Nc2nc(N)c3ccccc3n2)cc1	12.3%	10.3%	6.25%
COc1cc([N+](=O)[O-])ccc1NC(=O)Nc1ccc(OC(F)(F)F)cc1	1.06%	2.37%	-2.01%
COc1ccc(NC(=O)[C@H](C)Nc2cc(C)nc(NCC3CCCCC3)n2)cc1	5.31%	3.39%	3%
CN1CCC(COc2ccc(CN3CCC(NC(=O)c4cccc(Cl)c4)CC3)cc2)CC1	2.48%	3.13%	0.42%
CCC[C@@H](C(=O)NCCc1cccc(OC)c1)N1C(=O)c2c(ccc(OC)c2OC)C1C(=O)Nc1c(C)cccc1C (stereo partly drawn)	0.5%	0%	0.1%
CN(C)CCCOc1ccc(CN2CC[C@H](NC(=O)c3ccc(Cl)c(Cl)c3)C2)c2ccccc12	-0.55%	1.01%	0.71%
CCOc1cc2c(cc1OCC)C(c1ccc(O)c(Cl)c1)NCC2 (stereo not drawn)	11.9%	13.1%	10.3%
COc1ccc(CCc2ccc(-c3c(C)[nH]c(C)c(Cl)c3=O)cc2)cc1	2.55%	3.51%	1.05%
Cc1cccc2nc(-c3ccc(-c4ccc(NC(=O)Nc5ccc(F)c(F)c5F)cc4)s3)[nH]c12	1.26%	0.06%	0.31%
Cc1cccc2nc(-c3ccc(-c4ccc(CN5CC(C)OC(C)C5)cc4)cc3)[nH]c12 (stereo not drawn)	4.48%	3.58%	0.01%
Cc1cccc2nc(-c3cccc(-c4ccc(NC(=O)NC(C)C)cc4)c3)[nH]c12	0%	2.42%	-0.9%
Cc1nc(N)nc(N)c1-c1ccc(Br)c([N+](=O)[O-])c1	1.12%	2.99%	2.4%

Structure (SMILES)	inhibition [1]	inhibition [2]	inhibition [3]
COc1cc(Cc2cnc(N)nc2N)ccc1OCC(=O)Nc1ccc(C)cc1	8.4%	9.26%	8.92%
Cc1c(NC(=O)COc2ccc(Cl)cc2C(=O)c2cc(F)cc(C(F)(F)F)c2)ccc2ncsc12	9.85%	9.17%	7.93%
O=C(Nc1cccc(CN2CCCN(Cc3cccc(Cl)c3)CC2)c1)c1ccc(Cl)c(Cl)c1	1.69%	1.9%	4.28%
O=C(Nc1ccc(S(=O)(=O)N2CCCCC2)cc1)c1cc(-c2cc(Cl)ccc2O)n[nH]1	6.03%	6.9%	4.71%
N=C(N)NN=Cc1c2ccccc2c(Cl)c2ccc(Cl)cc12	107%	106%	104%
O=C(Nc1cccc(Cl)c1)c1cc2ccccc2cc1O	2.74%	3.05%	2.04%
Cc1cccc(C(O)CNc2ccnc(Nc3cccc(-c4csc(C)n4)c3)n2)c1 (stereo not drawn)	3.68%	4.04%	2.54%
COc1cccc(C(=O)Nc2ccc(-c3nc4ccccc4[nH]3)cc2)c1	3.48%	1.76%	0.31%
O=S(=O)(NCCCN1CCOCC1)c1ccc2nccc(Nc3ccc(Oc4ccccc4)cc3)c2c1	-1.16%	-0.87%	-0.94%
COc1ccc(CNC2Cc3ccccc3C2)cc1-c1ccc(S(=O)(=O)NCCN2CCCC2)cc1	3.15%	1.44%	-2.73%
CCCCCC(C)N/C(=N/c1cccc(Cl)c1Cl)Nc1ccc(C#N)cc1O (stereo not drawn)	5.91%	4.59%	2.7%
O=c1ccc2ncc(Cl)c3c2n1CC3CN1CCC(NCc2cc3c(cn2)OCCO3)CC1 (stereo not drawn)	8.8%	14.5%	5.05%
Cc1cccc(C(=O)NC(NC(=S)Nc2cc(Cl)ccc2Cl)C(Cl)(Cl)Cl)c1 (stereo not drawn)	-0.37%	-1.9%	-2.85%
O=[N+]([O-])c1ccc2ncnc(Nc3ccc(F)c(Cl)c3)c2c1	2.27%	0.68%	2.32%
O=C(Nc1ccc(-c2cccc(-c3nc4cc(C(F)(F)F)ccc4[nH]3)c2)cc1)c1ccoc1	4.69%	3.58%	3.22%
O=C(NCCCc1ccccc1)c1csc(C2CCCN(C(=O)c3ccc(O)c(-c4cccc5ccccc45)c3)C2)n1 (stereo not drawn)	0.14%	-0.18%	-0.59%
CN(C)CCOc1cc(NC(=O)Nc2cccc3c(-c4ccncc4)cccc23)ccc1I	4.55%	3.67%	4.12%
O=C(Nc1ccc(Cl)c(-c2nc3ccccc3[nH]2)c1)c1ccc(-c2ccc(Cl)cc2)o1	2.63%	4.17%	1.89%
COc1ccc(O)cc1Cc1cnc2nc(N)nc(N)c2c1C	-0.06%	1.16%	0.83%
CN(C)Cc1cccc(CNC(=O)c2sccc2OCc2ccc(Cl)cc2)c1	-0.98%	-3.67%	1.11%
COc1ccc(C(C(=O)NC2CCN(C[C@H](O)c3ccnc4ccc(OC)cc34)CC2)N2CCc3ccccc3C2)cc1 (stereo partly drawn)	2.66%	2.33%	2.69%
CC(C)NCc1cccc(-c2cccc(NC(=O)c3cccc(C#N)c3)c2)c1	5.22%	4.93%	5.23%
Cn1cncc1CCN(Cc1ccc(-c2ccc(C(F)(F)F)cc2)cc1)C(=O)Cn1c(SCc2cccc(F)c2F)cc(=O)c2ccccc21	4.77%	1.65%	2.14%
